# Screening data (PubChem BioAssay)
# Rows were chosen to be rich in hits. Some 19% of all compounds tested hit in one or more screens of this group.
# TDP1 block: blocks human tyrosyl-DNA phosphodiesterase 1; Q9NUW8; recombinant TDP1, AlphaScreen DNA substrate cleavage; Potency, µM (titrated, usually from 130 µM), for inactives: top-dose activity change, negative = inhibition, hits mostly inhibitors; 0.28% of 350,000 active; AID 485290; also: potency is read from the fitted curve at half-maximal effect; % is scaled to controls: 0 for no effect and ±100 for the full control effect; nearly all actives have a fitted effect of over 40% in size
# Target sequence (Q9NUW8 whole entry, looked up): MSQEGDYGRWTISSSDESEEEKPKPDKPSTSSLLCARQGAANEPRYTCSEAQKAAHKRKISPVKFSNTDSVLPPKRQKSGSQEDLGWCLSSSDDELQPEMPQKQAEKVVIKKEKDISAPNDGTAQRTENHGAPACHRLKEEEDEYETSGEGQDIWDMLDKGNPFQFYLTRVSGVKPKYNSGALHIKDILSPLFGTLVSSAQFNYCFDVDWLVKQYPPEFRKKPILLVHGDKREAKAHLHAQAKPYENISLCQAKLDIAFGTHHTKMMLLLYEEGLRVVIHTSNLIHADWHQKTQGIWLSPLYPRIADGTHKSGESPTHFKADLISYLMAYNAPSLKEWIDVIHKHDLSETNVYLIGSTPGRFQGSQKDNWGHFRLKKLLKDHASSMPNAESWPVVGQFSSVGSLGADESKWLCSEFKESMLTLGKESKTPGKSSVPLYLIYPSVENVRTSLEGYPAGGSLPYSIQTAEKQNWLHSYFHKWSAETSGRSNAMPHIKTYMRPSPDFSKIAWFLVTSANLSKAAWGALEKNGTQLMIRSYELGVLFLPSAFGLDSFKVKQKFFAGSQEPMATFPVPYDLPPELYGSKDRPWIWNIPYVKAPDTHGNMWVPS
#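 AlphaScreen read-out: signal falls as enzyme removes the 3' tyrosine-FITC from a 5'-biotinylated DNA oligo (15 nM, 5 min, RT). Enzyme was E. coli-made recombinant Tdp1 at 1 nM, exposed to compound for 15 min beforehand; beads 10 ug/ml, 10 min.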
# HepG2 viability: counter-screen for TGF-b inhibitors: cytotoxicity in HepG2 cells; Potency, µM (titrated, usually from 46.1 µM), inactives show at the highest dose activity change, negative = cytotoxicity, hits mostly cytotoxic; AID 588856; HepG2 CAGA-GFP viability, ATP luminescence, 18 h; 0.76% of 410,000 active; also: potency is read from the fitted curve at half-maximal effect
#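 CellTiter-Glo luminescence gave cytotoxicity after 18 hours at 37 degrees C. The cells were HepG2 CAGA-GFP in 1% FBS DMEM, stimulated with 500 pg/mL TGF-beta after compound addition. %Activity was normalised to no-cell wells (complete cell-killing) and DMSO (no toxicity), and curves were fitted and classified.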
# TGFb inhibitor: inhibitors of TGF-b signaling. HepG2 CAGA-GFP TGF-b/SMAD3 reporter, GFP fluorescence, 18 h; TGF-beta stimulated, 500 pg/mL final. Potency, µM (titrated, usually from 46.1 µM), for inactives: at the highest dose activity, negative = inhibition, usual class: inhibitors. 1.2% of 410,000 active. AID 588855; also: potency is read from the fitted curve at half-maximal effect; % is scaled to controls: 0 for no effect and ±100 for the full control effect; nearly all actives have a fitted effect of over 65% in size
#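 Inhibition was scored as loss of TGF-beta-induced (500 pg/mL final, 18 hours, 37 degrees C) GFP in HEPG2 cells carrying a CAGA-GFP reporter, in DMEM with 1% FBS. Well GFP was summed per cell; Activity was normalised to unstimulated and stimulated DMSO wells, then concentration-response fitting.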
# TDP1 cell CPT: DT40-hTDP1 cell growth loss with CPT | chicken DT40 Tdp1-/-;hTDP1 cells + 20 nM CPT, ATP luminescence, 48 h | Potency, µM (highest dose often 46.2 µM), for inactives: at the top dose activity change, negative = growth inhibition, usual class: inhibitors | 12% of 420,000 active | AID 686979; also: potency is read from the fitted curve at half-maximal effect; % is scaled to controls: 0 for no effect and ±100 for the full control effect; nearly all actives have a fitted effect of over 55% in size
#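 Chicken DT40 Tdp1-/- cells complemented with human TDP1, 400 cells/well, exposed to compounds plus 20 nM camptothecin for at least 48 h at 37 C; viability read as ATP content by CellTiter-Glo luminescence.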
# DT40 TDP1 no CPT: qHTS for Inhibitors of human tyrosyl-DNA phosphodiesterase 1 (TDP1): qHTS in cells in absence of CPT; DT40 Tdp1-/- hTDP1 cells, no CPT, ATP luminescence, 48 h; Potency, µM (top dose mostly 46.2 µM), inactives show top-dose activity change, negative = growth inhibition, hits mostly inhibitors; 15% of 420,000 active; AID 686978, 2013; also: potency is read from the fitted curve at half-maximal effect; % is scaled to controls: 0 for no effect and ±100 for the full control effect; nearly all actives have a fitted effect of over 55% in size
#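 Growth of hTDP1-complemented DT40 Tdp1-knockout cells is measured by ATP luminescence after at least 48 hr compound exposure at 37 °C, with DMSO substituting for the 20 nM CPT used in the parallel screen.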
# IL1B secr inh: blocks inflammasome-driven IL-1 beta release. activity change, % at 57.5 µM. 4.7% of 360,000 active. THP-1 LPS/ATP IL-1B secretion, AlphaLISA, 16 h; stronger effect = lower value. AID 743279; in the data active = activity change below about -50%; inconclusive = mostly about -30% to -49%; also: % is scaled to controls: 0 for no effect and ±100 for the full control effect
#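 Secreted IL-1B measured by AlphaLISA bead assay after 16 h compound exposure of THP-1 cells; compounds (final up to 57.5 uM) added 1 h before LPS (250 ng/mL) and ATP (1.25 mM) stimulation; lower signal means less secretion.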
# Active calls of the source: *; i = inactive; ? = inconclusive; · = not tested or not shown; [ ] = another dose, or the depositor's remark. Unless noted, calls follow the shape of the dose curve; as a rule, active = well fitted curve in the direction sought with a large enough effect; inconclusive = small, poorly fitted or top-dose-only effect, or another doubt; inactive = no such curve, though single readings can be large; an effect the other way counts as inactive or inconclusive.
SMILES,TDP1 block,HepG2 viability,TGFb inhibitor,TDP1 cell CPT,DT40 TDP1 no CPT,IL1B secr inh
COC(=O)CN1C(=S)N(Cc2ccccc2)C(=O)C1CC(=O)Nc1ccc(Br)cc1 (stereo unspecified),1.0%,-37.3%,?,16.4µM*,?,-18.0
Cc1nn(Cc2cccc(C(=O)NC34CC5CC(CC(C5)C3)C4)c2)c(C)c1Br,6.7%,-11.1%,?,?,?,-25.2
O=C(COC(=O)c1ncc(Cl)c(Cl)c1Cl)Nc1cccnc1Cl,-5.9%,11.9%,3.6%,-12.4%,7.5%,-56.0*
Cc1ccc(S(=O)(=O)Cc2nc(-c3ccc(C(=O)NCc4ccccc4)cc3)oc2C)cc1,-3.8%,-40.8%,?,?,?,·
O=C(Nc1ccc2oc(=O)ccc2c1)c1ccc(-c2cccc([N+](=O)[O-])c2)o1,0.0%,22.0%,34.5%,8.2µM*,7.31µM*,6.0
CCCCN1CCc2nc(Nc3ccc(OC)cc3OC)ncc2C1,6.2%,5.4%,-9.1%,?,?,·
Cn1c(OCc2cccnc2)nc2c1c(=O)n(Cc1ccc(Br)cc1)c(=O)n2C,4.2%,-19.2%,-4.1%,?,?,-52.5*
CC(OC(=O)c1nc(Cl)ccc1Cl)C(=O)NCc1ccccc1 (stereo unspecified),·,-4.1%,9.9%,7.3%,-10.3%,-21.8
C=CCN(C(=O)Nc1ccc(Cl)cc1)C1CC(=O)N(c2ccc(OC)cc2)C1=O (stereo unspecified),-3.1%,-14.1%,24.5%,23.1µM*,-13.8%,11.9
O=C(Nc1ccc(F)cc1)Nc1ccc(S(=O)(=O)N2CCCC2)cc1,0.9%,-47.1%,?,?,?,-17.8
COc1ccc(NS(=O)(=O)c2cc(Br)cc3c2N(C(C)=O)CC3)cc1,3.9%,-20.8%,-18.5%,8.2µM*,11.6µM*,58.5
Cc1cc(C)cc(-n2ccnc(NCc3ccc(F)cc3)c2=O)c1,7.9%,-3.1%,-10.8%,?,?,·
O=C(NC(=S)Nc1ccccc1Cl)C1CC1,-1.6%,0.3%,?,-10.7%,10.7%,14.0
Cc1ccc(CN2CCC(NC(=O)c3ccccc3)CC2)cc1,·,-18.7%,-10.7%,?,18.4µM*,-0.1
COc1cc(CNC(C)(C)CO)cc(Br)c1OCc1ccc(Cl)cc1,3.1%,-108.3%,?,?,?,-114.4*
COc1cc(OC)c(/C=C/c2nccc3ccccc23)c(OC)c1,·,-31.1%,?,0.0708µM*,0.1µM*,·
COc1cc(Nc2ncc3c(n2)CCN(Cc2cc(F)cc(F)c2)C3)cc(OC)c1,3.8%,-36.7%,-27.4%,4.61µM*,3.66µM*,·
CC(CNC(=O)c1cc2ccccn2n1)c1ccccc1 (stereo unspecified),-2.6%,-10.4%,-0.9%,-22.6%,-15.8%,·
Cc1cc(C)c2c(C)c(C(=O)N3CCC(c4nc5ccccc5s4)CC3)oc2c1,-0.5%,-2.0%,?,?,?,·
O=C1CC(c2nc3ccccc3n2CCC2CCCCC2)CN1c1ccccc1Cl (stereo unspecified),5.1%,-13.5%,-17.3%,-18.8%,?,·
O=C(Nc1cccc(Cl)c1N1CCOCC1)c1ccco1,-9.9%,9.0%,-1.0%,?,?,?
Cc1ccc(NC2=C(Cl)C(=O)c3ccccc3C2=O)cc1,2.7%,-6.3%,?,8.2µM*,13µM*,-13.6
CCCCCNC(=O)C1CCC(Cn2c(=O)c3sccc3n(CC)c2=O)CC1 (stereo unspecified),0.6%,-24.8%,-0.9%,?,?,·
CCOC(=O)c1ccc(NC(=O)c2noc3c2CCCC3)cc1,0.0%,-20.7%,-15.8%,?,?,·
O=C(COc1ccc(Cl)cc1)NCc1nnc(SCC(=O)N2CCCCCC2)o1,2.6%,4.3%,1.1%,?,-6.1%,29.2
SMILES,TDP1 block,HepG2 viability,TGFb inhibitor,TDP1 cell CPT,DT40 TDP1 no CPT,IL1B secr inh
CC(=O)N(CCC(c1ccccc1)c1ccco1)Cc1cccs1 (stereo unspecified),-4.0%,0.1%,0.0%,14.6µM*,?,-19.8
CN1CCN(c2ccccc2NS(=O)(=O)c2ccc3c(c2)CCN3C(=O)C2CCC2)CC1,·,-48.5%,0.0%,14.6µM*,?,-9.4
CCOc1ccccc1NC(=O)C1CCN(S(=O)(=O)c2cccc3nonc23)CC1,9.3%,5.6%,-15.9%,-11.8%,?,·
O=C(Cc1ccccc1)NNC(=O)Nc1cccc(Cl)c1,5.1%,2.2%,14.5%,-23.7%,-16.8%,-17.7
COc1ccc(/C=C/c2n[nH]c(=O)c(C#N)c2C)cc1,-3.3%,-11.7%,-1.5%,3.7%,?,-96.9*
CCOC(=O)N/N=C/c1ccccc1OCc1ccc(Cl)cc1,0.0%,-8.5%,-1.1%,?,29.1µM*,-21.6
O=C(CC(C(=O)O)c1ccc(Cl)cc1)c1ccc(Br)cc1 (stereo unspecified),·,10µM*,-3.6%,7.7%,-14.1%,20.4
CCOc1cc(CNC2CCCC2)c(Cl)cc1OCC(=O)Nc1ccccc1,2.5%,-52.8%,?,18.4µM*,18.4µM*,-26.3
O=C(Nc1ccc(F)cc1)c1ccc(S(=O)(=O)N2CCCC2)cc1,·,-1.0%,12.3%,2.4%,?,-74.6*
Cc1ccc(C)c(N2CCN(C(=O)C34CC5CC(C3)CC(n3nnc(C)n3)(C5)C4)CC2)c1,2.7%,2.6%,?,6.51µM*,7.31µM*,?
CC(=O)Nc1ccccc1-c1nc(CNC(=O)c2cc(C)ccc2C)c(C)o1,·,·,·,2.1%[9.04 µM],-4.2%,·
Cc1cccc(OCc2nc(C#N)c(N3CCCC3)o2)c1,5.7%,4.6%,-4.0%,6.6%,-26.4%,-55.0*
CC(=O)c1ccc(NC(=O)C2CCC(CNS(=O)(=O)c3cccc4nsnc34)CC2)cc1 (stereo unspecified),6.9%,20.2%,21.9%,2.1%,-9.5%,·
O=C(Nc1ccc(Cl)cn1)C1CCN(c2ncnc3c2nc2n3CCCCC2)CC1,0.7%,-17.8%,?,?,16.4µM*,-90.8*
O=C(NC1CCCCC1)c1ccc2c(c1)sc1nc(-c3ccccc3)cn12,-1.3%,-38.7%,-29.4%,?,10.3µM*,·
COc1ccc(NCc2ccc([N+](=O)[O-])s2)cc1,11.5%,-22.8%,0.0%,?,20.6µM*,-71.3*
